Screens from PubChem.
TEAD-YAP inh: TEAD-YAP interaction inhibition. hit rate 1.4% among 640,000. AID 1259422. inhibition, % at 9.12 µM. HEK-TIYL cells, TEAD-Gal4/YAP UAS-luciferase luminescence; in the data active means inhibition above about 32%
GPR151 activ: activators of human GPR151. PathHunter beta-arrestin GPR151 cells, luminescence. hit rate 1% among 650,000. Q8TDV0. activation, % at 11.2 µM. AID 1508602; in the data active means activation above about 4.9%
MITF inh: blocks human microphthalmia-associated transcription factor; O75030; AlphaScreen MITF homodimerization, bead proximity signal; inhibition, % at 2.6 µM; hit rate 0.91% among 650,000; AID 1259374; in the data active means inhibition above about 50%
Target sequence (O75030 whole entry, looked up): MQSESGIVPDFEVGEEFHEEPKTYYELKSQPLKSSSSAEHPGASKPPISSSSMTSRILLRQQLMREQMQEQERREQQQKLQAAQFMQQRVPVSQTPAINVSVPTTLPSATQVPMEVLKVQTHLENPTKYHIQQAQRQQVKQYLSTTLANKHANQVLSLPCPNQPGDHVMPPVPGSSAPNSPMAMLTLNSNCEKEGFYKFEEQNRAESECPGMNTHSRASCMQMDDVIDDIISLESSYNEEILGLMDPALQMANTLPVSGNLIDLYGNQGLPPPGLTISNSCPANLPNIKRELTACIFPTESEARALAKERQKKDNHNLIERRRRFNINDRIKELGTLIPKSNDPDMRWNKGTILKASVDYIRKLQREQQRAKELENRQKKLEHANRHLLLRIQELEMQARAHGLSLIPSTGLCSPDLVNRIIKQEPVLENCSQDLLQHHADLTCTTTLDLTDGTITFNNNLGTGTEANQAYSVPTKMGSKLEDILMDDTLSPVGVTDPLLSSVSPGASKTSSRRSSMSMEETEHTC
FBW7 act: human FBW7 E3 ligase activation, primary screen | Q969H0 | AlphaScreen FBW7–phospho-cyclin E peptide binding, activator screen | normalized activity (activation), % at 26.1 µM | hit rate 0.13% among 650,000 | AID 1259310; in the data active means normalized activity above about 1.9%;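 further: purified mutant Fbw7 with reduced substrate affinity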
Large screens that a line does not name were inactive. Shown are actives, neighbours in structure and some others; about 3.5% of the full set was active somewhere.

COc1ccccc1/C=N/N=C1/NC(=O)C(CC(=O)Nc2ccc(Cl)cc2)S1 (stereo not given)	none
COc1ccccc1N1CCN(C(=O)c2ncoc2-c2ccccc2C(F)(F)F)CC1	TEAD-YAP inh 51
CCN1C(=O)/C(=C\c2cc(C)n(-c3ccccc3C)c2C)C(C(=O)OC)=C1C	none
O=C(O)CCCCCN1C(=O)/C(=C/c2cccc(O)c2)SC1=S	TEAD-YAP inh 45
O=S(=O)(c1ccc2c(c1)N=Cc1c(F)cccc1O2)N1CCOCC1	TEAD-YAP inh 45
Cc1cc(NC(=O)COc2ccc(C#N)cc2)ccc1Br	none
COc1ccc(C(c2ccc(C)s2)c2ccc(C)s2)cc1	none
COc1ccc(CN2CCN(S(=O)(=O)c3ccc(NC(C)=O)cc3)CC2)cc1OCc1ccccc1	TEAD-YAP inh 35
OC1CCN(c2ncn(-c3ccc(Nc4nccc(-c5cc(F)cc(N6CCOCC6)c5)n4)cc3)n2)CC1	TEAD-YAP inh 91
CC(NC(=O)Nc1ccc(Cl)c(Cl)c1)C1CCCO1 (stereo not given)	FBW7 act 1.9
Clc1cccc(OCCn2ccnc2)c1	none
N#Cc1cc2cc3c(cc2nc1SCC(=O)NCc1ccc2c(c1)OCO2)OCCO3	TEAD-YAP inh 50.2
Cc1c(N)cccc1-c1nc2ccccc2s1	TEAD-YAP inh 35.3
Cc1cc(NC(=O)CSc2nc3ccccc3c3nc(CCc4c[nH]c5ccccc45)nn23)n[nH]1	TEAD-YAP inh 61
O=[N+]([O-])c1cccc(-c2nc(-c3ccccc3Cl)no2)c1	FBW7 act 2.1
NC(=O)c1ccc(-c2nc(NCc3cccnc3)c3ncn(Cc4ccc(C(F)(F)F)cc4)c3n2)cc1	TEAD-YAP inh 46
COc1ccc(Nc2nc(N3CCCCC3)nc3[nH]ncc23)cc1	TEAD-YAP inh 40
CCCOc1ccccc1C1C(C#N)=C(N)Oc2n[nH]c(-c3ccc(Br)cc3)c21 (stereo not given)	none
O=C(Nc1cccc(F)c1)c1cc(S(=O)(=O)NCCC2=CCCCC2)ccc1F	none
CCNc1nc(NC(C)(C)C)nc(SC(C(C)=O)C(C)=O)n1	TEAD-YAP inh 42
Cn1c(=O)c2c(ncn2CC(=O)N/N=C/c2ccccc2F)n(C)c1=O	none
COc1ccc(Cl)cc1C(=O)N1CCN(c2ccccc2F)CC1	TEAD-YAP inh 34
O=C(c1ccco1)N1CCN(c2ncc(-c3ccc(CO)cc3)n3ccnc23)CC1	TEAD-YAP inh 38.8, FBW7 act 4.8
C/C(=C\c1ccccc1)CN1CCC(C(=O)N2CCCC2)CC1	none
C=CCN1C(C(=O)c2ccccc2)=C(NC(=O)c2ccc(OC)cc2)c2ccccc2S1(=O)=O	none
O=C(Cc1ccc(F)cc1)Nc1cc(-c2cn[nH]c2)ccn1	TEAD-YAP inh 82.4
Clc1nc2ncccc2nc1-c1ccccc1	TEAD-YAP inh 41
CCOc1ccc(N2C(=O)NC(=O)/C(=C\c3cc(Cl)ccc3OCC(=O)O)C2=O)cc1	none
Cc1ccc(S(=O)(=O)N2CCCCC2CCNC(=O)C(=O)NCc2ccccc2)cc1 (stereo not given)	TEAD-YAP inh 46
CCc1ccc(Nc2c(-c3ccccc3)c(=O)c2=O)cc1	TEAD-YAP inh 56
O=C(CCN1C(=O)c2cccc3cccc(c23)C1=O)Nc1ccc2c(c1)OCO2	none
CCN(CC)CCCNc1nc2ccccc2c2nc(-c3ccncc3)nn12	TEAD-YAP inh 80
c1csc(C(c2nnnn2C2CCCCC2)N2CCN3CCCC3C2)c1 (stereo not given)	TEAD-YAP inh 62.5
CC(C)n1c(Nc2ccncc2)nc2c(Nc3ccc(Oc4ccccc4)cc3)ncnc21	TEAD-YAP inh 45
COc1ccc(CCNC(=O)C(=O)NCc2ccco2)cc1	TEAD-YAP inh 34
C=CCn1c(=NC(=O)c2ccco2)sc2cccc(OC)c21	none
CCOc1ccc(-c2nnc(NC(=O)Nc3ccccc3[N+](=O)[O-])o2)cc1	none
COc1ccc(S(=O)(=O)N2CCC(C(=O)N3CCC(C)CC3)CC2)cc1OC	none
CSc1ccc(/C=C2\N=C(c3ccc(Cl)cc3)OC2=O)cc1	none
COc1ccc(CN2CCCCC2)cc1OC	none
CCOC(=O)N1CCC(n2c(SCC(=O)Nc3ccc(C)cc3)nc3ccccc3c2=O)CC1	TEAD-YAP inh 55
O=C(O)c1ccc2c(c1)C(=O)N(c1ccccc1[N+](=O)[O-])C2=O	none
CC(C)c1ccc(-c2cc(C(=O)O)c3ccccc3n2)cc1	TEAD-YAP inh 74
CCOC(=O)c1c(NC(=O)CSc2nnc(CNC(=O)COc3ccc(Cl)cc3)n2CCc2ccccc2)sc2c1CCC2	none
O=C1NC2(CCN(C(=O)CN3C(=O)COc4ccccc43)CC2)Oc2ccccc21	none
c1cc(Nc2ccc3nc[nH]c3c2)cc(Nc2ccc(N3CCOCC3)cc2)n1	none
CCN(CC)S(=O)(=O)c1ccc(-c2csc(=Nc3ccc(F)cc3)n2CCO)cc1	TEAD-YAP inh 46
CCCOC(=O)c1ccc(Nc2c(C(=O)OCC)cnc3c(C)cc(C)cc23)cc1	none
COc1ccc(COc2ccc3c(C)c(CC(=O)O)c(=O)oc3c2C)cc1	none
COc1ccc([N+](=O)[O-])cc1NC(=O)C(C)(C)Oc1ccc(Cl)cc1	none
CCC(=O)Nc1ccc2oc(-c3ccccc3F)nc2c1	TEAD-YAP inh 39
O=C(/C=C/Nc1ccccc1Br)c1ccccc1	TEAD-YAP inh 83
O=C(/C=C/Nc1ccccc1F)c1cccs1	TEAD-YAP inh 38.2
CC(=O)N1CCN(C2=NC(=O)/C(=C\c3cccc([N+](=O)[O-])c3)S2)CC1	none
COc1ccc(/C=N/Nc2ncccc2[N+](=O)[O-])c(OC)c1	TEAD-YAP inh 69.3
O=C(CN1CCC2(CC1)Nc1ccccc1-n1cccc12)NCc1cccs1	none
Cc1ccc(-c2ncn(-c3ccc(Nc4ncc(F)c(-c5cnn(C)c5)n4)cc3)n2)cn1	TEAD-YAP inh 46
Cc1cc(/C=C2\Sc3ccccc3N2C)cc(C)[n+]1N1CCN(C)CC1	TEAD-YAP inh 73
Cn1cnc(-c2ccnc(Nc3ccc(N4CCOCC4)cc3)c2)n1	none
Cc1c(N)cccc1-c1nc2ccccc2o1	TEAD-YAP inh 57.0
O=C(/C=C/c1ccc(O)c(O)c1)OC(Cc1ccc(O)c(O)c1)C(=O)O (stereo not given)	MITF inh 88
COc1ccc(Cl)cc1NC(=S)N(Cc1ccc(C)cc1)Cc1ccco1	none
Cc1ncn(-c2ccc(Nc3ncc4cccc(-c5cccc(N6CCOCC6)c5)c4n3)cc2)n1	TEAD-YAP inh 39
CC(C)(CO)Nc1nc(NCc2ccco2)nc(N2CCOCC2)n1	none
CCC(C(=O)O)N1C(=O)c2cccc([N+](=O)[O-])c2C1=O (stereo not given)	none
c1ccc2c(c1)CCN(Cc1ccc3c(c1)CN(Cc1ccncc1)CCO3)C2	none
O=C1CCC(N2CCCC2)CCN1Cc1ccccc1Cl (stereo not given)	none
CCN1C=CC(=C2C(=O)c3ccccc3C2=O)C=C1	TEAD-YAP inh 95
COCCNc1cc(-c2ccc(F)cc2)nc(-c2ccccn2)n1	TEAD-YAP inh 74
COC(=O)/C(N=Nc1ccc(-c2ccccc2)cc1)=C(/O)CCl	TEAD-YAP inh 61
O=C(Nc1ccc(Br)cn1)c1ccc(C2CCCCC2)cc1	none
O=C1CC2(CCN(C(=O)/C=C\c3ccccc3)CC2)Oc2ccccc21	none
CCC(=O)N1c2ccccc2C(=C2SC(C(=O)OC)=C(C(=O)OC)S2)C(=S)C1(C)C	none
O=C1C=C(NCc2ccc(Cl)cc2)CC(c2ccco2)C1 (stereo not given)	none
